These results are taken from PubChem BioAssay (NCATS).

Inconclusive results are not listed. Activity calls are given as the source filed them. The call rests on the fitted dose curve; in most records, active means well fitted curve in the direction sought with a large enough effect; inconclusive means small, poorly fitted or top-dose-only effect, or another doubt; inactive means no such curve, though single readings can be large; an effect the other way counts as inactive or inconclusive.

For test [1], the target named is Glutathione peroxidase 1 (Homo sapiens) (UniProt P07203). Description: Primary qHTS Assay for Inhibitors of Recombinant Selenoprotein Glutathione Peroxidase 1 (GPX1) (AID 1845191). Further: nearly all actives have a fitted effect of over 65% in size. Further: potency means the concentration at half of the fitted maximal effect. A digest of the protocol:
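GR-coupled readout: NADPH consumption tracked by fluorescence, ex 340/em 450 nm, at t=0 and after 15 min at RT. Final mix 10 nM GPX1, 1 mM GSH, 0.5 mM CHP, 0.5 mM NADPH, 100 nM GR, 0.01% BSA, following 30 min enzyme–compound preincubation.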
Background: qHTS replaces the single test concentration by a dilution series.

Test [2] deals with Phospholipid hydroperoxide glutathione peroxidase GPX4 (Homo sapiens) (UniProt P36969). Description: Primary qHTS Assay for Inhibitors of Recombinant Selenoprotein Glutathione Peroxidase 4 (GPX4) (AID 1845192). Further: nearly all actives have a fitted effect of over 65% in size. Further: potency means the concentration at half of the fitted maximal effect. Put shortly:
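Steps: GPX4 plus compound, 30 min RT; add GR/GSH/NADPH master mix; start with cumene hydroperoxide; read 340/450 nm fluorescence at 0 and 15 min. Finals were 200 nM GPX4, 1 mM GSH, 0.5 mM CHP, 0.5 mM NADPH, 100 nM GR.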

Test [3] addresses Luciferin 4-monooxygenase (Photinus pyralis) (UniProt P08659). The test is described as follows: Primary firefly luciferase (FLuc) qHTS assay for identification of artifact compounds. (AID 1845220). Further: nearly all actives have a fitted effect of over 60% in size. The settings on record: outcome: dose series up to 54.1 µM. A digest of the protocol: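 Enzymatic FLuc inhibition assay: compounds pre-exposed to luciferin/ATP (10 uM each) for 15 min, then purified P. pyralis enzyme at 10 nM added. Read-out: luminescence at 5 min.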

Test [4] can be described thus: Primary fluorescence-based thiol-reactive (MSTI) qHTS assay for identification of artifact compounds. (AID 1845221).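 Further: series mostly up to about 54 µM; thiol-reactive compounds lower the probe fluorescence signal; nearly all actives have a fitted effect of over 65% in size.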 Put shortly:
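First, 4 uM MSTI in 2% DMSO/PBS pH 7.4 was dispensed; next, compounds were added; then plates sat 1 h at room temperature without light. Finally, emission at 598 nm was recorded.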

For test [5], the system named is Nanoluciferase (engineered Oplophorus gracilirostris luciferase). The test is described as follows: Primary Nanoluciferase (NLuc) qHTS assay for identification of artifact compounds. (AID 1845222).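 Further: NLuc secreted into diluted conditioned medium of S16 cells; series mostly up to about 54 µM.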 A digest of the protocol: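 S16 cell supernatant NLuc, 1:55; cpds qHTS; 15 min RT dark; Nano-Glo substrate 1:100, 5 min; luminescence; Hill fit of % inhibition.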
Test [6] in a line: Primary redox qHTS assay for identification of artifact compounds. (AID 1845223). A digest of the protocol: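 Redox-cycling detection via DTT (250 uM final) oxidation coupled to Amplex Red (25 uM)/HRP (250 mU/mL) in HBSS. 15 min preincubation plus 30 min after DTT, room temperature. Ex/Em 525/598 nm; 4-parameter Hill fit against DMSO and 10 uM DA3003.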

Glutathione peroxidase 1 (Homo sapiens), sequence (P07203 whole entry, looked up): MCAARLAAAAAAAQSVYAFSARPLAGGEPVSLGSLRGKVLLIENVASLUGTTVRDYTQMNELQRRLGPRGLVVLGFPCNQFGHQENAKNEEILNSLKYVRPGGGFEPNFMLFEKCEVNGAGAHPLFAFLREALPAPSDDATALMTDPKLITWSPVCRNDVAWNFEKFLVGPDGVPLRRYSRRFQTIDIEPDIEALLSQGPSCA
Phospholipid hydroperoxide glutathione peroxidase GPX4 (Homo sapiens), sequence (P36969 whole entry, looked up): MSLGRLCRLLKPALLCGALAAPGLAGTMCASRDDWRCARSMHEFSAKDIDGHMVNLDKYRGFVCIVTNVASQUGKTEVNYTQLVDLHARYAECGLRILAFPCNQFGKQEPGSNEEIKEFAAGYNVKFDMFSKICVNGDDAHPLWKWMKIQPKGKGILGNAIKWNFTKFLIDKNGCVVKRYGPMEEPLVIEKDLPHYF

As for `CNC(=O)C[C@@H](N)C(=O)N[C@@H](C(=O)N[C@@H]1C(=O)N2[C@@H]1SC(C)(C)[C@@H]2C(=O)O)c1ccc(O)cc1`, the Potency entry in test [1] and in test [2] was “inactive” in each case.

Consider `CC1CCCCN1CCCOC(=O)c1ccccc1` (stereo unspecified), for which the Potency entry in test [1] and in test [2] was “inactive” in each case.

As for `CO[C@@H]1[C@H](OC(=O)/C=C/C=C/C=C/C=C/C(=O)O)CC[C@]2(CO2)[C@H]1[C@@]1(C)O[C@@H]1CC=C(C)C`, the Potency entry in test [1] was “inactive”. Further, the Potency in test [2] is 14.1 µM (active).

Take `COC(=O)CCC[N+](C)(C)C`: the Potency entry in test [1] and in test [2] was “inactive” each time.

In the case of `CCOC(=O)Oc1c(OC)cc(C(=O)O[C@@H]2C[C@@H]3CN4CCc5c([nH]c6cc(OC)ccc56)[C@H]4C[C@@H]3[C@H](C(=O)OC)[C@H]2OC)cc1OC`, the Potency result in test [1] is “inactive”. Further, in test [2], the Potency is 15.8 µM (active).

Regarding `O=C(NNCS(=O)(=O)O)c1ccncc1`, the Potency in test [1] was 5.7 µM (active); in test [2] it was 3.98 µM (active).

In the case of `CC(C)Cc1ccc([C@@H](C)C(=O)NS(C)(=O)=O)cc1`, the Potency result in test [1] and in test [2] was “inactive” in each case.

For `CCCCCCCCCCCCCCCCCC(=O)OCC(C)O` (stereo unspecified), the Potency entry in test [1] and in test [2] was “inactive” each time.

On to `O=C(O)CCC(=O)c1ccc(-c2ccccc2)cc1`, for which the Potency result in test [1] and in test [2] was “inactive” each time.

Take `C/C=C/C=C/C(=O)O`: the Potency entry in test [1] and in test [2] was “inactive” in each case.

As for `NS(=O)(=O)c1cc2c(cc1Cl)NC(Cc1ccccc1)NS2(=O)=O` (stereo unspecified), the Potency result in test [1] and in test [2] was “inactive” throughout.

In the case of `CC(/C=C/C=C(\C)C(=O)O[C@@H]1O[C@H](CO[C@@H]2O[C@H](CO)[C@@H](O)[C@H](O)[C@H]2O)[C@@H](O)[C@H](O)[C@H]1O)=C\C=C\C=C(C)\C=C\C=C(/C)C(=O)O[C@@H]1O[C@H](CO[C@@H]2O[C@H](CO)[C@@H](O)[C@H](O)[C@H]2O)[C@@H](O)[C@H](O)[C@H]1O`, the Potency entry in test [1] and in test [2] was “inactive” each time.

Consider `CCCCCCCCCC(=O)NO`, for which the Potency result in test [1] and in test [2] was “inactive” each time.

On to `O=[N+]([O-])c1c(Cl)cccc1-c1c[nH]cc1Cl`, for which the Potency entry in test [1] and in test [2] was “inactive” each time.

Regarding `C[C@]12CCC(=O)C[C@@H]1CC[C@@H]1[C@@H]2CC[C@]2(C)C=CC[C@@H]12`, the Potency entry in test [1] and in test [2] was “inactive” throughout.

Regarding `CN[C@@H]1[C@@H](O)[C@@H](O[C@@H]2[C@@H](O)[C@H](O[C@H]3O[C@H](CN)[C@@H](O)[C@H](O)[C@H]3O)[C@@H](N)C[C@H]2NC(=O)C(O)CN)OC[C@]1(C)O` (stereo partly specified), the Potency result in test [1] and in test [2] was “inactive” each time.

In the case of `CCN(CC)CCOc1ccc2nc(N(C)C)sc2c1`, the Potency result in test [1] and in test [2] was “inactive” in each case.

As to `CCN1C(=O)NC(c2ccccc2)C1=O` (stereo unspecified), the Potency entry in test [1] and in test [2] was “inactive” throughout.

For the compound `CCC(C(=O)NC(N)=O)c1ccccc1` (stereo unspecified), the Potency entry in test [1] and in test [2] was “inactive” in each case.

As to `CN1CCN(C(c2ccccc2)c2ccc(Cl)cc2)CC1` (stereo unspecified), the Potency entry in test [1] and in test [2] was “inactive” in each case.

In the case of `N=C(N)c1ccc(/C=C/c2ccc(C(=N)N)cc2O)cc1`, the Potency result in test [1] and in test [2] was “inactive” each time.

Turning to `CC(C)[C@H](N)C(=O)OCC(CO)OCn1cnc2c(=O)[nH]c(N)nc21` (stereo partly specified), the Potency entry in test [1] and in test [2] was “inactive” throughout.

Turning to `C/C(=C\C(=O)OCCCCCCCCC(=O)O)C[C@@H]1OC[C@H](C[C@@H]2O[C@H]2[C@@H](C)[C@H](C)O)[C@@H](O)[C@H]1O`, the Potency result in test [1] and in test [2] was “inactive” each time. The call in test [3], in test [4] and in test [5] was inactive.

`CCN(CC)CCOCCOC(=O)C(CC)(CC)c1ccccc1`: the Potency result in test [1] and in test [2] was “inactive” each time. The call in test [3], in test [4], in test [5] and in test [6] was inactive.

Take `COc1ccc(C[C@H](C)NC[C@@H](O)c2ccc(O)c(NC=O)c2)cc1`: the Potency result in test [1] and in test [2] was “inactive” in each case. Moreover, the compound was called inactive in test [3], in test [4], in test [5] and in test [6].

As for `CC1CC(OC(=O)C(O)c2ccccc2)CC(C)(C)C1` (stereo unspecified), the Potency entry in test [1] and in test [2] was “inactive” in each case. In addition, the compound was called inactive in test [3], in test [5] and in test [6].
